Test results taken from PubChem BioAssay (EPA / NIEHS).
Records with an inconclusive call do not appear. A structure can be active in one record and inactive in another. Calls of active or inactive are those of the source. Rule for the calls, unless noted: active = hit-call score of the fitted dose curve at least 0.9, where 1 is the maximum; inactive = score below 0.9.

Assays:
[1] = read-out: Interleukin-1 alpha (IL1a), IL1A (gene 3552); test: BSK_LPS_IL1a: BioMAP Diversity Plus: LPS Assay for Interleukin-1 alpha (IL1a) Biomarker Activity (AID 2283080); conditions: primary human HUVEC with PBMC; actives raise or lower the signal
Summary of the method: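 Human umbilical vein endothelial cells co-cultured with peripheral blood mononuclear cells were LPS-stimulated and exposed to test chemicals for 24 h. IL-1 alpha was quantified by ELISA, with bidirectional curve fitting against DMSO as the negative control and baseline.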

[2] = read-out: Monocyte Chemoattractant Protein-1 (MCP1), CCL2 (gene 6347); test: BSK_LPS_MCP1: BioMAP Diversity Plus: LPS Assay for Monocyte Chemoattractant Protein-1 (MCP1) Biomarker Activity (AID 2283081); conditions: primary human HUVEC with PBMC; actives raise or lower the signal;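 for AC50: secreted MCP-1 protein quantified by ELISA in culture supernatant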
Summary of the method: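 HUVEC plus PBMC co-culture (human primary cells, LPS system) exposed to test chemical for 24 h; MCP-1 measured by ELISA. Bidirectional curve fitting against DMSO baseline; parallel SRB total-protein staining flags overt cytotoxicity.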

[3] = BSK_LPS_PGE2: BioMAP Diversity Plus: LPS Assay for Prostaglandin E2 (PGE2) Biomarker Activity (AID 2283082); conditions: primary human HUVEC with PBMC; actives raise or lower the signal;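 for AC50: secreted prostaglandin E2 measured by ELISA in LPS-stimulated co-culture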
Summary of the method: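 HUVEC plus PBMC co-culture stimulated with LPS; secreted PGE2 quantified by ELISA 24 h after chemical dosing. Activity fitted bidirectionally against DMSO as negative control and baseline; parallel SRB total-protein staining served as cytotoxicity check.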

[4] = read-out: Macrophage colony-stimulating factor (MCSF), CSF1 (gene 1435); test: BSK_LPS_MCSF: BioMAP Diversity Plus: LPS Assay for Macrophage colony-stimulating factor (MCSF) Biomarker Activity (AID 2283083); conditions: primary human HUVEC with PBMC; actives raise or lower the signal
Summary of the method: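 Human umbilical vein endothelial cells co-cultured with peripheral blood mononuclear cells were exposed to compound for 24 h. M-CSF levels were measured by ELISA, and bidirectional curve fitting used DMSO as the negative control and baseline.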

[5] = read-out: Tissue Factor, F3 (gene 2152); test: BSK_LPS_TissueFactor: BioMAP Diversity Plus: LPS Assay for Tissue Factor Biomarker Activity (AID 2283084); conditions: primary human HUVEC with PBMC; actives raise or lower the signal
Summary of the method: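 Human umbilical vein endothelial cells co-cultured with peripheral blood mononuclear cells were dosed and stimulated with LPS. Cell-surface CD142 was quantified by ELISA at 24 h. Activity was fitted bidirectionally against DMSO baseline.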

[6] = read-out: Tumor necrosis factor (Homo sapiens) (UniProt P01375); test: BSK_LPS_TNFa: BioMAP Diversity Plus: LPS Assay for Tumour Necrosis Factor alpha (TNFa) Biomarker Activity (AID 2283085); conditions: primary human HUVEC with PBMC; actives raise or lower the signal
Summary of the method: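 Human umbilical vein endothelial cells co-cultured with PBMC were exposed to test chemical and TNFa measured by ELISA 24 h after dosing. Bidirectional curve fitting was done relative to DMSO as negative control and baseline.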

[7] = read-out: Vascular cell adhesion molecule 1 (VCAM1), VCAM1 (gene 7412); test: BSK_LPS_VCAM1: BioMAP Diversity Plus: LPS Assay for Vascular cell adhesion molecule 1 (VCAM1) Biomarker Activity (AID 2283086); conditions: primary human HUVEC with PBMC; actives raise or lower the signal
Summary of the method: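 Human umbilical vein endothelial cells co-cultured with peripheral blood mononuclear cells under LPS stimulation were exposed to test chemical for 24 h. VCAM-1 levels were then measured by ELISA, with bidirectional curve fitting relative to DMSO as negative control and baseline.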

[8] = read-out: CD38, CD38 (gene 952); test: BSK_SAg_CD38: BioMAP Diversity Plus: SAg Assay for CD38 Biomarker Activity (AID 2283087); conditions: primary human HUVEC with PBMC; actives raise or lower the signal
Summary of the method: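 Fluorescence ELISA of cell-surface CD38 served as the read-out, with either increase or decrease fitted against DMSO controls. Cells were a human umbilical vein endothelium plus PBMC co-culture under SEB/TSST-1 stimulation, measured 24 h after dosing.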

[9] = read-out: CD40, CD40 (gene 958); test: BSK_SAg_CD40: BioMAP Diversity Plus: SAg Assay for CD40 Biomarker Activity (AID 2283088); conditions: primary human HUVEC with PBMC; actives raise or lower the signal
Summary of the method: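 Human umbilical vein endothelial cells co-cultured with PBMC; CD40 levels measured by ELISA with fluorescence read-out 24 h after chemical dosing. Gain or loss of signal fitted bidirectionally against DMSO baseline.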

[10] = read-out: CD69, CD69 (gene 969); test: BSK_SAg_CD69: BioMAP Diversity Plus: SAg Assay for CD69 Biomarker Activity (AID 2283089); conditions: primary human HUVEC with PBMC; actives raise or lower the signal;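 for AC50: cell surface CD69 protein quantified by ELISA with fluorescence detection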
Summary of the method: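 Primary human vascular co-culture (umbilical vein endothelium with peripheral blood mononuclear cells) exposed to test chemical for 24 h. CD69 levels quantified by fluorescence ELISA; DMSO served as negative control for bidirectional fitting.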

[11] = read-out: Monocyte Chemoattractant Protein-1 (MCP1), CCL2 (gene 6347); test: BSK_SAg_MCP1: BioMAP Diversity Plus: SAg Assay for Monocyte Chemoattractant Protein-1 (MCP1) Biomarker Activity (AID 2283090); conditions: primary human HUVEC with PBMC; actives raise or lower the signal
Summary of the method: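 MCP-1 levels in the endothelial–PBMC SAg co-culture were quantified by ELISA at 24 h post-dosing; both increases and decreases versus DMSO scored. Cytotoxicity monitored by SRB total protein in parallel cultures.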

[12] = read-out: E-selectin (Homo sapiens) (UniProt P16581); test: BSK_SAg_Eselectin: BioMAP Diversity Plus: SAg Assay for Eselectin Biomarker Activity (AID 2283091); conditions: primary human HUVEC with PBMC; actives raise or lower the signal
Summary of the method: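 HUVEC co-cultured with PBMC, compound dosed then read at 24 h; E-selectin measured by ELISA. Activity fitted bidirectionally against DMSO as negative control and baseline.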

[13] = read-out: Monokine induced gamma interferon (MIG), CXCL9 (gene 4283); test: BSK_SAg_MIG: BioMAP Diversity Plus: SAg Assay for Monokine induced gamma interferon (MIG) Biomarker Activity (AID 2283092); conditions: primary human HUVEC with PBMC; actives raise or lower the signal
Summary of the method: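 Endothelial cells and PBMC were co-cultured, exposed to test chemicals, and sampled 24 h later. MIG was measured by ELISA, and responses were fitted in both directions relative to DMSO.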

[14] = BSK_SAg_PBMCCytotoxicity: PBMC Cytotoxicity Assessment in the BioMAP Diversity Plus: SAg Assay (AID 2283093); conditions: primary human HUVEC with PBMC;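 note: PBMC viability measured as Alamar Blue reduction fluorescence at 546/580 nm; fitted both ways against DMSO so a hit may be loss or gain of signal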;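 for AC50: PBMC superantigen activated with SEB plus TSST-1 one hour after compound addition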
Summary of the method: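 Compound added to 75,000 PBMC/well for 1 h; SEB and TSST-1 then added at 20 ng/mL final each; 90 h incubation; Alamar Blue 6 h; read 546/580 nm ex/em. Activity fitted bidirectionally relative to DMSO baseline.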

[15] = read-out: Interleukin-8 (IL8), CXCL8 (gene 3576); test: BSK_SAg_IL8: BioMAP Diversity Plus: SAg Assay for Interleukin-8 (IL8) Biomarker Activity (AID 2283094); conditions: primary human HUVEC with PBMC; actives raise or lower the signal
Summary of the method: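 Human umbilical vein endothelial cells co-cultured with peripheral blood mononuclear cells; IL-8 measured by ELISA 24 h after chemical dosing. Bidirectional concentration-response fitting used DMSO as negative control and activity baseline.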

[16] = BSK_SAg_Proliferation: Cell Proliferation Assessment in the BioMAP Diversity Plus: SAg Assay (AID 2283095); conditions: primary human HUVEC with PBMC;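 note: relative cell number as total protein by SRB absorbance in sub-confluent culture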
Summary of the method: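 Human umbilical vein endothelial cells co-cultured with peripheral blood mononuclear cells; total protein measured by sulforhodamine B staining (0.1% SRB after 10% TCA fixation), absorbance at 560 nm, at 96 h. Bidirectional fit against DMSO baseline.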

[17] = BSK_SAg_SRB: Viability Assessment in the BioMAP Diversity Plus: SAg Assay (AID 2283096); conditions: primary human HUVEC with PBMC;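 note: cells read one day after compound addition; hits may be either gain or loss of signal compared with DMSO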
Summary of the method: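 Total protein by sulforhodamine B staining, 24 h after dosing, in HUVEC–PBMC co-culture; DMSO-referenced bidirectional fitting.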

[18] = target: human CYP19A1, CYP19A1 (gene 1588) (UniProt P11511); test: NVS_ADME_hCYP19A1: NovaScreen (NVS) CYP450-related Enzyme Activity (ADME) Assay for human CYP19A1 (AID 2283098; active = hit-call score of the fitted dose curve at least 0.9, where 1 is the maximum;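 for AC50: potency for inhibitors seen as loss of fluorescent enzyme signal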)
human CYP19A1, CYP19A1 (gene 1588), sequence (P11511 whole entry, looked up): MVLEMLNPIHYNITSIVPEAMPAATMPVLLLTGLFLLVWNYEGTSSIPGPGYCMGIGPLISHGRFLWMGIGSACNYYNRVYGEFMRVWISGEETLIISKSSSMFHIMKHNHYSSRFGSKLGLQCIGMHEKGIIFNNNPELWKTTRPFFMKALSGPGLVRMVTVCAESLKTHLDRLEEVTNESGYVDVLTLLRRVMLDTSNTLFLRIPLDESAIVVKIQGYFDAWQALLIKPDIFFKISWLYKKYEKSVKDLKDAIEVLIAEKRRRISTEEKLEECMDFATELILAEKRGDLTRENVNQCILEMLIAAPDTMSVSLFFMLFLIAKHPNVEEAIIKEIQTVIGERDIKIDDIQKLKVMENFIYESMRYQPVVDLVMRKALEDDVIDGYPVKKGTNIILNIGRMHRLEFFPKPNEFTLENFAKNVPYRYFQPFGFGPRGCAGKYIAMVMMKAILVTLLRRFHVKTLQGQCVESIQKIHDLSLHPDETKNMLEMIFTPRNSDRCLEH
Summary of the method: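 Biochem, cell-free; recombinant enzyme + specific substrate; fluorescence intensity at 0.5 h post-dose; 10 uM duplicate primary, conc. series for actives; acetonitrile = negative control/baseline; positive and negative controls on every plate.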

Measured: AC50

E-selectin (Homo sapiens), sequence (P16581 whole entry, looked up): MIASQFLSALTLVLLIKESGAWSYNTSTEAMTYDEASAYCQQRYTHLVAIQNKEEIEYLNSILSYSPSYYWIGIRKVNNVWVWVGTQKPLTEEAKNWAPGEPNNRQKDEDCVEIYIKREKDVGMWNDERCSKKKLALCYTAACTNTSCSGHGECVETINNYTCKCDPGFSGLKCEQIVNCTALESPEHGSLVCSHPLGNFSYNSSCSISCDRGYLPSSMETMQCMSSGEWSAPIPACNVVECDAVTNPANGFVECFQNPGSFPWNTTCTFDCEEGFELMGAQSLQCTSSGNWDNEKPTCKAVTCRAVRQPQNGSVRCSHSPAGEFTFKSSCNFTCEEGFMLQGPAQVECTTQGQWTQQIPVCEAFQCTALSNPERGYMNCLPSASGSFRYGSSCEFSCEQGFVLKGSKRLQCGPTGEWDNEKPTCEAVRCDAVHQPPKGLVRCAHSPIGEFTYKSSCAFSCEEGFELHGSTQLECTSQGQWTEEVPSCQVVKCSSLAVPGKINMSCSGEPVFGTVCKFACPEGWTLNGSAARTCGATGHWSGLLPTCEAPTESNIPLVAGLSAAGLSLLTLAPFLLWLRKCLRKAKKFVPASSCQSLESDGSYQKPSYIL
Tumor necrosis factor (Homo sapiens), sequence (P01375 whole entry, looked up): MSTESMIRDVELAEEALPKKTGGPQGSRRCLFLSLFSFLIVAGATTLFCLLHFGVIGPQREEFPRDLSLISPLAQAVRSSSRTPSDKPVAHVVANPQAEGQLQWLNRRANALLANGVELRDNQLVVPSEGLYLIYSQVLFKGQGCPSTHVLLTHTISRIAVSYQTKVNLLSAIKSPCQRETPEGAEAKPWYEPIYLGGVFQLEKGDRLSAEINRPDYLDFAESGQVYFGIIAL

CCc1ccc(C(=O)NN(C(=O)c2cc(C)cc(C)c2)C(C)(C)C)cc1
active: [3] 20 µM | [6] 14.2 µM | [8] 30.6 µM | [10] 13.5 µM | [12] 9.03 µM | [15] 11.3 µM | [16] 17.7 µM
inactive: [1] | [2] | [4] | [5] | [7] | [9] | [11] | [13] | [14] | [17]

CNC(=O)Oc1cccc(N=CN(C)C)c1
inactive: [1] | [2] | [3] | [4] | [6] | [10] | [11] | [13] | [14] | [15] | [17]
active: [5] 26.5 µM | [7] 17.4 µM | [8] 33 µM | [9] 34.6 µM | [12] 18.7 µM | [16] 17.9 µM

O=C(NC(=O)c1c(F)cccc1F)Nc1ccc(OC(F)(F)C(F)OC(F)(F)F)c(Cl)c1 (configuration not stated)
inactive: [1] | [2] | [3] | [4] | [5] | [6] | [7] | [9] | [10] | [13] | [15] | [17]
active: [8] 16.3 µM | [11] 32.2 µM | [12] 9.18 µM | [14] 8.44 µM | [16] 9.75 µM

Clc1ccccc1-c1nnc(-c2ccccc2Cl)nn1
inactive: [1] | [2] | [3] | [4] | [5] | [6] | [7] | [8] | [9] | [10] | [11] | [12] | [13] | [14] | [15] | [16] | [17]

COC(=O)c1ccccc1S(=O)(=O)NC(=O)Nc1nc(C)nc(OC)n1
active: [14] 15.5 µM
inactive: [1] | [2] | [3] | [4] | [5] | [6] | [7] | [8] | [9] | [10] | [11] | [12] | [13] | [15] | [16] | [17]

C[C@H]1[C@H](c2ccc(Cl)cc2)SC(=O)N1C(=O)NC1CCCCC1
inactive: [3] | [5] | [6] | [13] | [14]
active: [1] 26.4 µM | [2] 20.1 µM | [4] 14.6 µM | [7] 12.5 µM | [8] 16 µM | [9] 15.4 µM | [10] 13.5 µM | [11] 27 µM | [12] 15.2 µM | [15] 13.6 µM | [16] 18.1 µM | [17] 9.32 µM

O=S(=O)(O)C(F)(F)C(F)(F)C(F)(F)C(F)(F)C(F)(F)C(F)(F)C(F)(F)C(F)(F)F
inactive: [1] | [2] | [3] | [4] | [5] | [6] | [7] | [8] | [9] | [10] | [11] | [12] | [13] | [14] | [15] | [16] | [17] | [18]
active: [6] 15 µM | [9] 20 µM | [12] 20 µM | [18] 5.35 µM

CCOc1nc(NC)nc(NC(=O)NS(=O)(=O)c2ccccc2C(=O)OC)n1
inactive: [1] | [2] | [3] | [4] | [5] | [6] | [7] | [8] | [9] | [10] | [11] | [12] | [13] | [14] | [15] | [16] | [17]

CC(C)N(C(=O)COc1nnc(C(F)(F)F)s1)c1ccc(F)cc1
active: [6] 12.6 µM | [16] 15.8 µM
inactive: [1] | [2] | [3] | [4] | [5] | [7] | [8] | [9] | [10] | [11] | [12] | [13] | [14] | [15] | [17]

CCC(C)(C)C(=O)OC1=C(c2ccc(Cl)cc2Cl)C(=O)OC12CCCCC2
inactive: [3]
active: [1] 36.5 µM | [2] 31.2 µM | [4] 17.5 µM | [5] 14.1 µM | [6] 32.5 µM | [7] 24.4 µM | [8] 10.3 µM | [9] 10.6 µM | [10] 14.9 µM | [11] 16.7 µM | [12] 11.5 µM | [13] 21.3 µM | [14] 26.5 µM | [15] 4.73 µM | [16] 12.3 µM | [17] 32.8 µM

C#CCN1C(=O)COc2cc(F)c(N3C(=O)C4=C(CCCC4)C3=O)cc21
active: [8] 14.2 µM | [12] 16.3 µM
inactive: [1] | [2] | [3] | [4] | [5] | [6] | [7] | [9] | [10] | [11] | [13] | [14] | [15] | [16] | [17]
